Inconclusive results are not listed. Activity calls are given as the source filed them. Rule for the calls, unless noted: active = hit-call score of the fitted dose curve at least 0.9, where 1 is the maximum; inactive = score below 0.9.
Experiments:
[1] = read-out: E-selectin (Homo sapiens) (UniProt P16581); experiment: BSK_SAg_Eselectin: BioMAP Diversity Plus: SAg Assay for Eselectin Biomarker Activity (AID 2283091); settings: primary human HUVEC with PBMC; actives raise or lower the signal
In short: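 Endpoint values derive from bidirectional fitting relative to DMSO, using ELISA-measured E-selectin in a human vascular co-culture (umbilical vein endothelium plus PBMC) sampled 24 h after dosing.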

[2] = read-out: Monokine induced gamma interferon (MIG), CXCL9 (gene 4283); experiment: BSK_SAg_MIG: BioMAP Diversity Plus: SAg Assay for Monokine induced gamma interferon (MIG) Biomarker Activity (AID 2283092); settings: primary human HUVEC with PBMC; actives raise or lower the signal
In short: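 HUVEC plus human PBMC co-culture, chemicals dosed and MIG (CXCL9) quantified by ELISA at 24 h. Bidirectional curve fitting against DMSO as negative control and baseline, so both gain and loss of signal count as activity.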

[3] = BSK_SAg_PBMCCytotoxicity: PBMC Cytotoxicity Assessment in the BioMAP Diversity Plus: SAg Assay (AID 2283093); settings: primary human HUVEC with PBMC;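 note: PBMC viability measured as Alamar Blue reduction fluorescence at 546/580 nm; fitted both ways against DMSO so a hit may be loss or gain of signal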;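 for AC50: PBMC superantigen activated with SEB plus TSST-1 one hour after compound addition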
In short: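 Compound added to 75,000 PBMC/well for 1 h; SEB and TSST-1 then added at 20 ng/mL final each; 90 h incubation; Alamar Blue 6 h; read 546/580 nm ex/em. Activity fitted bidirectionally relative to DMSO baseline.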

[4] = BSK_SAg_Proliferation: Cell Proliferation Assessment in the BioMAP Diversity Plus: SAg Assay (AID 2283095); settings: primary human HUVEC with PBMC;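 note: relative cell number as total protein by SRB absorbance in sub-confluent culture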
In short: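 Human umbilical vein endothelial cells co-cultured with peripheral blood mononuclear cells; total protein measured by sulforhodamine B staining (0.1% SRB after 10% TCA fixation), absorbance at 560 nm, at 96 h. Bidirectional fit against DMSO baseline.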

[5] = BSK_SAg_SRB: Viability Assessment in the BioMAP Diversity Plus: SAg Assay (AID 2283096); settings: primary human HUVEC with PBMC;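 note: cells read one day after compound addition; hits may be either gain or loss of signal compared with DMSO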
In short: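 Total protein by sulforhodamine B staining, 24 h after dosing, in HUVEC–PBMC co-culture; DMSO-referenced bidirectional fitting.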

[6] = read-out: Interleukin-8 (IL8), CXCL8 (gene 3576); experiment: BSK_SAg_IL8: BioMAP Diversity Plus: SAg Assay for Interleukin-8 (IL8) Biomarker Activity (AID 2283094); settings: primary human HUVEC with PBMC; actives raise or lower the signal
In short: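 Human umbilical vein endothelial cells co-cultured with peripheral blood mononuclear cells; IL-8 measured by ELISA 24 h after chemical dosing. Bidirectional concentration-response fitting used DMSO as negative control and activity baseline.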

[7] = biological target: human CYP2D6, CYP2D6 (gene 1565) (UniProt P10635); experiment: NVS_ADME_hCYP2D6: NovaScreen (NVS) CYP450-related Enzyme Activity (ADME) Assay for human CYP2D6 (AID 2283107; active = hit-call score of the fitted dose curve at least 0.9, where 1 is the maximum)
Chain of human CYP2D6, CYP2D6 (gene 1565) (P10635 whole entry, looked up): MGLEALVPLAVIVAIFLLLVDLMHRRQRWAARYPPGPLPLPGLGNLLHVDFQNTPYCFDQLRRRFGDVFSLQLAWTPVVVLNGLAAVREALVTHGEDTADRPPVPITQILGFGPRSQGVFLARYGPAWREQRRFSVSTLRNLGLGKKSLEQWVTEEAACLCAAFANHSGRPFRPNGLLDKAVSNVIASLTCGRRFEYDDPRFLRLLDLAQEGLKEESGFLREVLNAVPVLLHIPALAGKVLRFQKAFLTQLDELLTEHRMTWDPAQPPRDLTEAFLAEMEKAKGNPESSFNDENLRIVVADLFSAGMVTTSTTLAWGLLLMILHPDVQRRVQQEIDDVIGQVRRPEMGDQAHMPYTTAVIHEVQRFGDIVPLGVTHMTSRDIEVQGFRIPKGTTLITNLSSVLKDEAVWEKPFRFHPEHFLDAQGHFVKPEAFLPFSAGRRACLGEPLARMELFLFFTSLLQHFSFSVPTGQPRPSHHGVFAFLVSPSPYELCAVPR
In short: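 Biochemical fluorescence assay, insect-cell-derived enzyme. Read at 1 h; inhibition taken from loss of signal against acetonitrile. Screened at 10 uM in duplicate, with concentration series for actives.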

[8] = biological target: human CYP2C9, CYP2C9 (gene 1559) (UniProt P11712); experiment: NVS_ADME_hCYP2C9: NovaScreen (NVS) CYP450-related Enzyme Activity (ADME) Assay for human CYP2C9 (AID 2283108; active = hit-call score of the fitted dose curve at least 0.9, where 1 is the maximum)
Chain of human CYP2C9, CYP2C9 (gene 1559) (P11712 whole entry, looked up): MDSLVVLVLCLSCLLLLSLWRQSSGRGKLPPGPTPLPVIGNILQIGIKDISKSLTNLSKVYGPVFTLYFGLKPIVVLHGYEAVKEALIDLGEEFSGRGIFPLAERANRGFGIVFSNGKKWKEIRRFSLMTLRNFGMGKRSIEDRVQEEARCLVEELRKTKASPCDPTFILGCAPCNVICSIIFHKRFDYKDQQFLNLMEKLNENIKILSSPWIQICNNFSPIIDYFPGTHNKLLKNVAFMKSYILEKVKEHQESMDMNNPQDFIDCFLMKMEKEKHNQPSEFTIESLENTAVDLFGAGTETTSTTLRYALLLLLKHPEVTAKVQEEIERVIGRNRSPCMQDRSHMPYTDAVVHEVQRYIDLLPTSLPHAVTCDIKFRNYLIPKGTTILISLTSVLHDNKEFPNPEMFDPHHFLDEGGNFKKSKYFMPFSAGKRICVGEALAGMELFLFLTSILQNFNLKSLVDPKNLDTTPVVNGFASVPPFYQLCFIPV
In short: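 Fluorescence readout of CYP2C9 activity (SF9-expressed human enzyme) at 0.75 h. The primary screen used 10 uM in duplicate, with concentration-response follow-up for actives; acetonitrile was the negative control.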

[9] = biological target: Cytochrome P450 2C19 (Homo sapiens) (UniProt P33261); experiment: NVS_ADME_hCYP2C19: NovaScreen (NVS) CYP450-related Enzyme Activity (ADME) Assay for human CYP2C19 (AID 2283113; active = hit-call score of the fitted dose curve at least 0.9, where 1 is the maximum;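 note: potency for inhibition seen as loss of fluorescent signal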)
In short: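 Biochemical CYP2C19 inhibition screen: insect-cell recombinant protein plus fluorescent substrate, 1 h, fluorescence intensity. Acetonitrile defined baseline activity. Single 10 uM concentration in duplicate, with concentration-response follow-up for actives.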

[10] = biological target: human CYP1A1, CYP1A1 (gene 1543) (UniProt P04798); experiment: NVS_ADME_hCYP1A1: NovaScreen (NVS) CYP450-related Enzyme Activity (ADME) Assay for human CYP1A1 (AID 2283100; active = hit-call score of the fitted dose curve at least 0.9, where 1 is the maximum)
Chain of human CYP1A1, CYP1A1 (gene 1543) (P04798 whole entry, looked up): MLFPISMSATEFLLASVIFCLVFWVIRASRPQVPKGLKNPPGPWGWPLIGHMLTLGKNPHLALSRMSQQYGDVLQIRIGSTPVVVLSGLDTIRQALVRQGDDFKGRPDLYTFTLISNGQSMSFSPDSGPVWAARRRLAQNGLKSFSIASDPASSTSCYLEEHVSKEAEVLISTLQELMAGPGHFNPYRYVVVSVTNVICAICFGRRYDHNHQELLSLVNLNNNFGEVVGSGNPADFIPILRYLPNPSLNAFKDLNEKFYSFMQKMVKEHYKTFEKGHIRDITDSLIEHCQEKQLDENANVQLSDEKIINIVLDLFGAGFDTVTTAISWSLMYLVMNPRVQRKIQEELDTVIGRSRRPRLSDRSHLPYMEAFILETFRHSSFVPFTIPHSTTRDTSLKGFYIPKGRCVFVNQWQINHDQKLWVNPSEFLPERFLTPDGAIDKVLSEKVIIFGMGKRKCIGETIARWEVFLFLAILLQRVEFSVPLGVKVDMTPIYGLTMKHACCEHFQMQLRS
In short: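 Inhibition of recombinant CYP1A1 turnover was assessed fluorometrically in a biochemical format 1 h after compound exposure. Testing began at 10 uM in duplicate and progressed to concentration series reaching 20 uM, with on-plate positive and negative controls.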

[11] = biological target: human CYP2B6, CYP2B6 (gene 1555) (UniProt P20813); experiment: NVS_ADME_hCYP2B6: NovaScreen (NVS) CYP450-related Enzyme Activity (ADME) Assay for human CYP2B6 (AID 2283101; active = hit-call score of the fitted dose curve at least 0.9, where 1 is the maximum)
Chain of human CYP2B6, CYP2B6 (gene 1555) (P20813 whole entry, looked up): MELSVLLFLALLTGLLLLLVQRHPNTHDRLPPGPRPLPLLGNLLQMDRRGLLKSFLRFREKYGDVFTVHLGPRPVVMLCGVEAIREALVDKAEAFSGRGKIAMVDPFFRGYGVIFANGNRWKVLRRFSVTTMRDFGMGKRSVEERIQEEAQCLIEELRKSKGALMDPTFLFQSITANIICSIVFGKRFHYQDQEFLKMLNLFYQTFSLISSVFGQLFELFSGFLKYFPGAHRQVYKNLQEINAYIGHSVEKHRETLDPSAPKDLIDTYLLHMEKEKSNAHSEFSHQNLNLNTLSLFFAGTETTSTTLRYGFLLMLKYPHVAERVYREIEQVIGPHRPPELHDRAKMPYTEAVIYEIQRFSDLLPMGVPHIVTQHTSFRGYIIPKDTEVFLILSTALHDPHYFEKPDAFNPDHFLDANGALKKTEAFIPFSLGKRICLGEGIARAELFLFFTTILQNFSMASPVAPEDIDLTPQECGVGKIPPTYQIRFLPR
In short: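 Recombinant human CYP2B6 with fluorogenic substrate, read by fluorescence intensity 1 h after dosing. Primary screen in duplicate at 10 uM, actives followed in concentration series; signal loss relative to acetonitrile control.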

[12] = biological target: human CYP1A2, CYP1A2 (gene 1544) (UniProt P05177); experiment: NVS_ADME_hCYP1A2: NovaScreen (NVS) CYP450-related Enzyme Activity (ADME) Assay for human CYP1A2 (AID 2283102; active = hit-call score of the fitted dose curve at least 0.9, where 1 is the maximum;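 note: potency for inhibition since loss of fluorescence marks reduced CYP1A2 activity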)
Chain of human CYP1A2, CYP1A2 (gene 1544) (P05177 whole entry, looked up): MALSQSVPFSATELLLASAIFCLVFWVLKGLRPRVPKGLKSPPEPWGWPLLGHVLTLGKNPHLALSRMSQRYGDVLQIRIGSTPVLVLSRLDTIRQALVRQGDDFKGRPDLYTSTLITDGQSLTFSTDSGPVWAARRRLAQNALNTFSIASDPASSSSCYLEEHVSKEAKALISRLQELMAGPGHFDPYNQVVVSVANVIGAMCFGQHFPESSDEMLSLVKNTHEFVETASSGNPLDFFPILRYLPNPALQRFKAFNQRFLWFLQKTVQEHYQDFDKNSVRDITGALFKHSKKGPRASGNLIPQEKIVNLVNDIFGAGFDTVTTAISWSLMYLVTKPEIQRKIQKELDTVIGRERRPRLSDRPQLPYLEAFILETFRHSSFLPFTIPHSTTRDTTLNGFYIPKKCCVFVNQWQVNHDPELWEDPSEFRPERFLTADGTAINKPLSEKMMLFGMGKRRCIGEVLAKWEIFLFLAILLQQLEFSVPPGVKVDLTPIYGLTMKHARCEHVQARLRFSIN
In short: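 Inhibition scored as decrease in fluorescent product versus acetonitrile negative control. Enzyme: insect-cell recombinant human CYP1A2, substrate-specific, cell-free. Reading at 0.5 h; 10 uM duplicate initial screen with positive and negative controls on every plate.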

[13] = biological target: Cytochrome P450 3A4 (Homo sapiens) (UniProt P08684); experiment: NVS_ADME_hCYP3A4: NovaScreen (NVS) CYP450-related Enzyme Activity (ADME) Assay for human CYP3A4 (AID 2283110; active = hit-call score of the fitted dose curve at least 0.9, where 1 is the maximum)
Chain of Cytochrome P450 3A4 (Homo sapiens) (P08684 whole entry, looked up): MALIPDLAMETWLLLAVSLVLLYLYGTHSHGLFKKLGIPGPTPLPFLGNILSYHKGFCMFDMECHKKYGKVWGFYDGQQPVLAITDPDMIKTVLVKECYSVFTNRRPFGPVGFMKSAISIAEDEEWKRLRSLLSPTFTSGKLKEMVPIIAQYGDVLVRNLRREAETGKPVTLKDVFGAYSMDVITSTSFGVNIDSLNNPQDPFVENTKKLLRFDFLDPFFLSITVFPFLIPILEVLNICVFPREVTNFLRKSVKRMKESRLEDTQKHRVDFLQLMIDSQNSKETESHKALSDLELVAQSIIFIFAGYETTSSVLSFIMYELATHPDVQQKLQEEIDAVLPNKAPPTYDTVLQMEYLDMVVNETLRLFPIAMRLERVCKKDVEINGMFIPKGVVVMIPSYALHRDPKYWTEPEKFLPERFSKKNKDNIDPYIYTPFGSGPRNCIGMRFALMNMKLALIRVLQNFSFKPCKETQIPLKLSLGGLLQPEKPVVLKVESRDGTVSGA
In short: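 Compounds were first screened in duplicate at 10 uM against recombinant CYP3A4 produced in insect cells, then actives were run in concentration series. Enzyme activity was measured by fluorescence after 0.33 hour, with acetonitrile as baseline.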

[14] = biological target: human CYP4F12, CYP4F12 (gene 66002) (UniProt Q9HCS2); experiment: NVS_ADME_hCYP4F12: NovaScreen (NVS) CYP450-related Enzyme Activity (ADME) Assay for human CYP4F12 (AID 2283111; active = hit-call score of the fitted dose curve at least 0.9, where 1 is the maximum)
Chain of human CYP4F12, CYP4F12 (gene 66002) (Q9HCS2 whole entry, looked up): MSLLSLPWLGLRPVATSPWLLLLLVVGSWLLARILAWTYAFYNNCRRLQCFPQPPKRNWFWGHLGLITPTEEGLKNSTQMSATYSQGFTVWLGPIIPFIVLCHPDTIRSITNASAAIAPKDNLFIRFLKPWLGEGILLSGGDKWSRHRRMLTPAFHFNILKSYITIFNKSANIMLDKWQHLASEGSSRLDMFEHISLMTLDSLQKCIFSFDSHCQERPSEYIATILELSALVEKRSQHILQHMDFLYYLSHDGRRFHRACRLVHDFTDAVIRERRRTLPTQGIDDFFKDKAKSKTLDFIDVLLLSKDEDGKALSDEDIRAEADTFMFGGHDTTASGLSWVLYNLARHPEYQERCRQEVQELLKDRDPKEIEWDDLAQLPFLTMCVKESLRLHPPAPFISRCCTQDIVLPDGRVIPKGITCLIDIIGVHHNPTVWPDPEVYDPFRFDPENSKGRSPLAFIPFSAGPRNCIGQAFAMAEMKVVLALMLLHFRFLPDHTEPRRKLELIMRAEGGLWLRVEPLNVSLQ
In short: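 Cell-free fluorescence assay of recombinant human CYP4F12 activity on a specific substrate, read 0.5 h after dosing. Primary screen in duplicate at 10 uM, then concentration series for actives; loss of signal fitted against acetonitrile negative control.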

Measured: AC50

Chain of E-selectin (Homo sapiens) (P16581 whole entry, looked up): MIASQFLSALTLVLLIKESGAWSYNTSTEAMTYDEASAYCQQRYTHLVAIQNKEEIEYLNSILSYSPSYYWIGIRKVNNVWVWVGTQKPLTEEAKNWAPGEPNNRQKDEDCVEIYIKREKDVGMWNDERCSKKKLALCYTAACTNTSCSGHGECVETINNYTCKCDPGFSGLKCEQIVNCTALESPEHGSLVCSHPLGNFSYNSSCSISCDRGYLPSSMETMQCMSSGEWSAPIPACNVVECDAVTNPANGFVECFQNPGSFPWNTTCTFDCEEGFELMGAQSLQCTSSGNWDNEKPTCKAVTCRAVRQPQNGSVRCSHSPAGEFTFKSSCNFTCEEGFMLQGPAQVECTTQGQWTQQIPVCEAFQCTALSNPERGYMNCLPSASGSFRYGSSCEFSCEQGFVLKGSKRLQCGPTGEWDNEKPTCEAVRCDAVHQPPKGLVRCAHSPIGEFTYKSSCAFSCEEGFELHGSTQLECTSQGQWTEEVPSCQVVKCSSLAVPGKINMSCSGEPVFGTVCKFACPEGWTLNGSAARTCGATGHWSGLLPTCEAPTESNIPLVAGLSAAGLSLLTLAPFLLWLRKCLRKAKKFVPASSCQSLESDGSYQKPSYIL

O=Cc1cccc(Oc2ccccc2)c1
inactive: [1] | [2] | [3] | [4] | [5]

C=C(C)C(=O)[O][Sn]([CH2]CCC)([CH2]CCC)[CH2]CCC
active: [1] 0.147 µM | [2] 0.148 µM | [3] 0.236 µM | [6] 0.31 µM | [4] 0.188 µM | [5] 0.148 µM

ClCC(Cl)CCl
inactive: [2] | [3] | [6] | [4] | [5]

CCCCCCCCC(=O)NCc1ccc(O)c(OC)c1
active: [7] 3.45 µM | [8] 3.95 µM | [9] 1.66 µM
inactive: [1] | [2] | [3] | [4] | [5]

COP(=S)(OC)Oc1c(Cl)cc(C)cc1Cl
active: [4] 31.6 µM
inactive: [1] | [2] | [3] | [5]

CC(=O)[O][Hg][c]1ccccc1
active: [2] 1.78 µM | [3] 0.318 µM | [6] 11.9 µM | [4] 0.259 µM | [5] 1.63 µM | [10] 16 µM | [11] 6.73 µM | [12] 3.31 µM | [7] 4.16 µM | [8] 9.85 µM | [13] 1.28 µM | [14] 1.9 µM | [9] 1.04 µM

C[C@@H]1C[C@@H]([C@H](O)CC2CC(=O)NC(=O)C2)C(=O)[C@@H](C)C1
active: [1] 0.585 µM | [2] 13 µM | [3] 4.6 µM | [4] 3.82 µM | [5] 7.07 µM

Oc1ccc(-c2ccccc2)cc1
active: [9] 0.47 µM
inactive: [1] | [2] | [3] | [4] | [5]

Oc1c(I)cc(I)cc1I
active: [1] 14.7 µM | [2] 34.2 µM | [6] 34.3 µM | [4] 31.9 µM | [5] 20 µM
inactive: [3]

CCNc1nc(NC(C)(C)C)nc(SC)n1
inactive: [2] | [3] | [6] | [4] | [5]

Nc1cccc2ccccc12
inactive: [1] | [2] | [3] | [4] | [5]
active: [7] 3.45 µM

Source: PubChem BioAssay (EPA / NIEHS)
